Bioassay records as filed in PubChem.
Compounds with a hit are over-represented: about 6.3% of the library has one in this group of screens.
Abs 340nm = compound light absorbance at 340 nm, profiling panel, artefact control, biochemical, MLSMR library, data from PS, PMK, MK assays | AID 708, 2007 | compound absorbance at 340 nm, fold over control | 65,000 tested, under 10 active | fold change at 10 µM;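 active = at 10 µM dose, initial 340 nm absorbance at least 2 fold that of control wells; inactive = change under 2 fold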;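 note: initial absorbance extrapolated from kinetic A340 decline of NADH oxidation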
MK inhibit = S. pneumoniae MK inhibitors, primary screen, biochemical, PK/LDH-coupled NADH absorbance; purified MK, PK/LDH-coupled NADH absorbance 340 nm; inhibition, % at 10 µM; 65,000 tested, 0.48% active; AID 555, 2006;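 active = ranked among the strongest by inhibition in the single 10 µM screen, a fixed top-ranked set picked for dose follow-up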
NADH coupling = inhibitors of PK/LDH coupling enzymes, profiling panel, artefact control, biochemical, MLSMR library | IC50, µM (highest dose often 10 µM) | coupled PK/LDH NADH assays, four targets | 65,000 tested, 0.02% active | AID 774, 2007;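 active = single-dose screening hits from any of four coupled enzyme assays that gave an IC50 when retested across doses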;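 note: the DPM-DC format reads NADH fluorescence rather than 340 nm absorbance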
DPM-DC inhibit = S. pneumoniae DPM-DC inhibitors, primary screen, biochemical, PK/LDH-coupled NADH fluorescence; diphosphomevalonate decarboxylase (Streptococcus pneumoniae D39); purified DPM-DC; calls only at 10 µM; 65,000 tested, 0.49% active; AID 556, 2006;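 active = the 320 compounds with the highest percent inhibition in the single-dose primary screen, excluding strongly autofluorescent ones, cut at about 32% in these data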;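 note: kinetic rate of NADH fluorescence loss reporting ADP formed by the decarboxylase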
Spn PMK inh = S. pneumoniae PMK inhibitors, primary screen, biochemical, mevalonate pathway, pilot trial included. phosphomevalonate kinase (Streptococcus pneumoniae D39). purified PMK, PK/LDH-coupled NADH absorbance 340 nm. inhibition, % at 10 µM. 65,000 tested, 0.49% active. AID 539, 2006;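 active = top-ranked compounds by inhibition in the single 10 µM screen, taking a fixed number of the strongest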
Fluor 339 460 = intrinsic fluorescence of library compounds, ex339/em460 – biochemical, MLSMR library, data from DPM-DC assay, artefact control, profiling panel. compound autofluorescence, ex339/em460 nm, NADH buffer; hits give high values; 1 = no-compound wells, NADH background. fluorescence fold increase at 10 µM. 65,000 tested, 5.5% active;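 active = at 10 µM, mean starting fluorescence two-fold or more over control wells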;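 note: signal is the first read of a kinetic run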
Each line names hits and unclear results; the compound was inactive in the other large screens.

C=CCNc1ncnc2c1[nH]c1ccccc12	Fluor 339 460 2.49
CCN(CC)c1nc(C)c2c(c1C#N)CC(C)(C)OC2	none
Cn1c2ccccc2c2c(C(=O)NCCCN3CCCC3=O)cn(C3CCCCC3)c(=O)c21	Fluor 339 460 2.5 (not shown: DPM-DC inhibit)
Cc1c2c(n3c(nc4ccccc43)c1C#N)N(Cc1cccnc1)CC2	Fluor 339 460 4.95 (not shown: DPM-DC inhibit)
Cc1cc(C)n2cc(CSc3nnnn3-c3ccccc3C)nc2n1	Fluor 339 460 2.1
CC1(C)Cc2[nH]c(=O)c(C#N)cc2CS1	none
CCc1nnc(NC(=O)CSc2nnc(-c3ccccc3NC(=O)c3ccccc3)o2)s1	Fluor 339 460 2.1
O=S1(=O)c2cccc3cccc(c23)N1Cc1nnc(-c2ccccc2Br)o1	none
COCCn1c(=S)[nH]c2ccc(N(C)C)cc2c1=O	Fluor 339 460 3.8
Cc1cccc(NC(=O)c2cc3n(n2)C(C(F)(F)F)CC(c2ccc4c(c2)OCO4)N3)c1 (stereo not drawn)	none
COCCCNC(=O)c1c(N)n(/N=C/c2cccnc2)c2nc3ccccc3nc12	Fluor 339 460 2.3 (not shown: DPM-DC inhibit)
N#Cc1c(F)cccc1N1CCOCC1	Fluor 339 460 3.11
Cc1cc(C)n(S(=O)(=O)c2cccc(Cl)c2Cl)n1	none
CC(=O)Nc1nc(CC(C)C)cc(-c2ccco2)c1C#N	Fluor 339 460 2.3 (not shown: DPM-DC inhibit)
Cc1ccccc1Cc1c(C)nc2c(C(=O)N3CCN(Cc4ccc5c(c4)OCO5)CC3)cnn2c1C	DPM-DC inhibit active, Fluor 339 460 2.26
Cc1cc(-n2c(=O)c(C#N)cc3c(=O)n4ccccc4nc32)no1	Fluor 339 460 3.83 (not shown: DPM-DC inhibit)
CC(C)COCC1CC2(CC(C)C(=O)CC2=O)C(=O)O1 (stereo not drawn)	none
Cc1cccc(S(=O)(=O)c2c(N)n(/N=C/c3cccnc3)c3nc4ccccc4nc23)c1	Fluor 339 460 3.69 (not shown: DPM-DC inhibit)
O=C(N=C1SCC(=O)N1c1ccccc1Cl)c1ccco1	none
CN(CCc1ccccn1)C(=O)Nc1ccc(F)cc1	none
CCOC(=O)N1CCN(C(=O)c2cccn3c(=O)c4sccc4nc23)CC1	Fluor 339 460 2.54 (not shown: DPM-DC inhibit)
Cc1cccc(S(=O)(=O)c2c(N)n(/N=C/c3ccco3)c3nc4ccccc4nc23)c1	Fluor 339 460 3.15
COc1ccc2c(c1)N(C)C(=O)CC(c1ccccc1)=N2	none
Cc1cc(C)c(C#N)c(SCC(=O)CC(=O)OC(C)C)n1	Fluor 339 460 3
CCn1c(CSc2nc(C)cc(C)n2)nnc1SCC(=O)N1CCCc2ccccc21	none
Cc1cc(=O)oc2cc(OCC(=O)N3CCCC(C)C3)ccc12 (stereo not drawn)	Fluor 339 460 2.7
CCOC(=O)CSc1nc(-c2ccc3c(c2)OCO3)ccc1C#N	Fluor 339 460 2.25 (not shown: DPM-DC inhibit)
Nc1c(C(=O)Nc2ccc(F)cc2)sc2nc(-c3ccco3)ccc12	Fluor 339 460 3.8 (not shown: DPM-DC inhibit)
c1ccc(CC2CCN(c3nc4ccccc4n4nnnc34)CC2)cc1	Fluor 339 460 2.6
CCc1nnc(NC(=O)CSc2nnc(-c3ccc(O)cc3)n2-c2ccccc2)s1	none
O=C(c1ccco1)N1CCN(C(=O)c2cc(-c3ccccn3)nc3ccc(Cl)cc23)CC1	none
Cc1nc(NC2=NCN(Cc3ccc4c(c3)OCO4)CN2)nc2ccccc12	none
CCOC(=O)N1CCN(S(=O)(=O)c2ccc3[nH]cc(C(=O)O)c(=O)c3c2)CC1	Fluor 339 460 2.4
Nc1ccc(O)cc1C(=O)OCC(=O)C12CC3CC(CC(C3)C1)C2	Fluor 339 460 2.1 (not shown: DPM-DC inhibit)
Cc1c(C)c2cc(Cl)c(O)c(CN3CCCC(C)C3)c2oc1=O (stereo not drawn)	Fluor 339 460 2.4 (not shown: DPM-DC inhibit)
O=c1c2ccccc2nc(COc2ccccc2)n1/N=C/c1ccco1	none
N#Cc1nc(COc2ccccc2Cl)oc1NCc1ccc(F)cc1	none
COC(=O)c1cc(Br)c(=O)n(CCC2=CCCCC2)c1	none
Cn1c(SCC(=O)NCc2ccc3c(c2)OCO3)nnc1C1COc2ccccc2O1 (stereo not drawn)	none
Cc1cccc(NS(=O)(=O)c2cccc3cccnc23)n1	none
Nc1nnc(-c2ccco2)s1	none
Clc1ccc(C2Nc3ccccc3-n3cccc32)cc1 (stereo not drawn)	Fluor 339 460 2.4 (not shown: DPM-DC inhibit)
Cc1cc(=O)oc2ccc(OCC(=O)N3CCC(C)CC3)cc12	DPM-DC inhibit active
COc1ccc(-c2cc3nc(-c4ccccc4)cc(N4CCC5(CC4)OCCO5)n3n2)cc1	Fluor 339 460 4.8 (not shown: DPM-DC inhibit)
Cc1nc2c(C(=O)N3CCCCC3)cnn2c(C)c1Cc1ccccc1F	Fluor 339 460 3.18
O=C(CC1(O)C(=O)Nc2ccc(Br)cc21)c1ccc2c(c1)OCO2 (stereo not drawn)	none
CCc1ccc(NS(=O)(=O)c2cccs2)cc1	none
CSc1cccc(NC(=O)CN(c2cc(C)ccc2C)S(C)(=O)=O)c1	none
c1ccc2c(NC3CCCC3)nnc(NC3CCCC3)c2c1	Fluor 339 460 2.09
CCOC(=O)c1sc(Nc2nc3c(OC)cccc3s2)nc1C	DPM-DC inhibit active, Fluor 339 460 2.24
CCC(=O)Nc1c(C(=O)Nc2cccc(OC)c2)oc2ccccc12	none
O=c1c2c(nc3n1CCCCC3)-c1ccccc1CC21CCCC1	none
CCn1cc(C2=NOC(C(=O)Nc3cc(C)nn3-c3ccccc3)C2)c(C)n1 (stereo not drawn)	none
COc1ccc(NC(=O)c2oc3ccccc3c2NC(=O)C2CC2)cc1	none
N#CC1(c2ccccc2)CCC(=NO)CC1 (stereo not drawn)	none
O=c1c2cc(N3CCOCC3)ccc2[nH]c(=S)n1Cc1ccccn1	DPM-DC inhibit active, Fluor 339 460 3.5
CCOC(=O)c1sc2nc(C)cc(C)c2c1N	Fluor 339 460 2.4 (not shown: DPM-DC inhibit)
CCn1c(SCC(=O)Nc2ccc(NC(=O)c3ccco3)c(OC)c2)nc2ccccc2c1=O	Fluor 339 460 5.2 (not shown: DPM-DC inhibit)
Cc1nc2sc(C(c3ccccc3)N3CCN(c4ccccc4F)CC3)c(O)n2n1 (stereo not drawn)	none
CCSc1ccc2nnc(-c3ccc(F)cc3)n2n1	Fluor 339 460 2.04
CCCOc1ccc(/C(O)=C2/C(=O)C(=O)N(CCN(C)C)C2c2ccncc2)cc1 (stereo not drawn)	none
Clc1ccc2nc(N3CCNCC3)nc(-c3ccccc3)c2c1	Fluor 339 460 2.28 (not shown: DPM-DC inhibit)
Cc1cc(C(=O)CSc2nnnn2-c2ccccc2)c(C)n1CC1CCCO1 (stereo not drawn)	none
CC1(C)Cc2c(C#N)c(NCCCO)nc(-c3ccccc3)c2CO1	Fluor 339 460 2.09 (not shown: DPM-DC inhibit)
CCCC(=O)Nc1ccc2oc(-c3ccncc3)nc2c1	Fluor 339 460 3.63 (not shown: DPM-DC inhibit)
COCCn1nnnc1C(c1cc2cc(C)ccc2[nH]c1=O)N1CCCCCC1 (stereo not drawn)	none
